From PubChem BioAssay (EPA / NIEHS)
Calls of active or inactive are those of the source. How the source made its calls, unless noted: active means hit-call score of the fitted dose curve at least 0.9, where 1 is the maximum; inconclusive means response in the unintended direction; inactive means score below 0.9.

test: CPHEA_Stoker_NIS_Cytotoxicity: Cytotoxicity Assessment for CPHEA's Radioactive Iodide Uptake (RAIU) Assay for Sodium/Iodide Symporter (NIS) Inhibition, Stoker and Laws Labs (AID 2283897); details: not given;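 on AC50: active means loss of ATP signal versus DMSO meaning cytotoxicity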
How it was run: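 hNIS-HEK293T-EPA cells, human NIS expressed in HEK293T, treated 2 h with chemicals (0.001–100 uM, 0.5% final DMSO). ATP content read by CellTiter-Glo luminescence; loss of signal analysed relative to DMSO.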

Compound	outcome	AC50
CCCCOC(=O)c1ccc(O)cc1	inactive	
O=c1[nH]sc2ccccc12	inactive	
O=C(O)Cc1cc(I)c(Oc2ccc(O)c(I)c2)c(I)c1	inactive	
CC(C)(C)c1csc(-c2cc3cc(OCc4ccccc4CC(=O)O)ccc3o2)n1		9.92 µM (active)
NCc1cccc(C2CCN(C(=O)c3ccc(C#Cc4ccccc4F)o3)CC2)c1		16.3 µM (active)
CCN(CC)C(=O)c1cc(S(=O)(=O)Cc2ccccc2)c(N2CCC(c3ccccc3)CC2)cc1N(CC)CCN(C)C	inactive	
CC(C)(C)c1cc(/C=C2\SC(N)=NC2=O)cc(C(C)(C)C)c1O		4.96 µM (active)
COc1cc(C(=O)NC2CCN(C)CC2)ccc1Nc1ncc2c(n1)N(C1CCCC1)CC(F)(F)C(=O)N2C	inactive	
CN(C[C@@H](CC[N+]12CCC(C3CCCCC3)(CC1)CC2)c1ccc(Cl)c(Cl)c1)C(=O)c1cc(C(F)(F)F)cc(C(F)(F)F)c1		10.5 µM (active)
CC(C)(O)c1ccc(CNC(=O)c2cccnc2Oc2ccc3nonc3c2)cc1	inactive	
CN(C)c1ccc(C(=C2C=CC(=[N+](C)C)C=C2)c2ccc(N(C)C)cc2)cc1		5.35 µM (active)
Clc1cc(Cl)c2c(c1)N=C1CCCCCN1C2	inactive	
CC/C(=C(/CC)c1ccc(O)cc1)c1ccc(O)cc1		9.92 µM (active)
O=C1c2ccccc2C(=O)N1CCc1noc(-c2ccc(CN3CCCCCC3)s2)n1		11.5 µM (active)
CCCCCCCCOC(=O)c1cc(O)c(O)c(O)c1	inactive	
CCOC(=O)O[C@H](C)OC(=O)c1ccc2c(c1)cc(C(=O)NC1CCN(C(C)C)CC1)n2Cc1cc(-c2ccc(Cl)s2)on1		9.92 µM (active)

Compound	outcome	AC50
CCN(Cc1cccnc1)C(=O)c1cccc(Cl)c1[C@]1(C)C(=O)N(Cc2ccc(OC)cc2OC)c2ccc(Cl)cc21	inactive	
CN(C)C(=O)C1(N2CCCCC2)CCN(CC[C@@]2(c3ccc(Cl)c(Cl)c3)CN(C(=O)c3ccccc3)CCO2)CC1	inactive	
Cc1cc2c(cc1C(F)(F)F)N(C(=O)Nc1ccc(Oc3cccnc3C)nc1)CC2		8.93 µM (active)
Clc1ccccc1C(c1ccccc1)(c1ccccc1)n1ccnc1		9.92 µM (active)
O=C(OCCCCCCOC(=O)c1ccccc1)c1ccccc1	inactive	
CCCCOC(=O)CC(CC(=O)OCCCC)(OC(C)=O)C(=O)OCCCC	inactive	
CC(=O)N1CCN(c2ccc(OC[C@H]3CO[C@](Cn4ccnc4)(c4ccc(Cl)cc4Cl)O3)cc2)CC1		9.92 µM (active)
O=C(Nc1ccc(Cl)cc1)Nc1ccc(Cl)c(Cl)c1	inactive	
OC12N=C(c3ccccc3)SC1Cc1cc(Cl)ccc12 (stereo not drawn)	inactive	
CN1C(=O)N(c2ccccc2Br)Cc2cnc(Nc3ccc4c(c3)OCC(CO)O4)nc21 (stereo not drawn)	inactive	
CCCCCc1ccc(N)cc1	inactive	
Cc1oc2c(NC(=O)c3c(Cl)cccc3Cl)cccc2c1C(C)(C)O	inactive	
CCCCCCCCCCCC[N+](C)(C)C	inactive	
Cc1c2ccccc2c(C)c2c1ccc1ccccc12	inactive	
CC(C)(c1cc(Br)c(O)c(Br)c1)c1cc(Br)c(O)c(Br)c1		13.6 µM (active)

test: CEETOX_H295R_11DCORT_noMTC: CeeTox H295R High-throughput Steroidogenesis Assay for 11-Deoxycortisol (11DCORT), maximum tolerated concentration (MTC) filtered results only (AID 2283911; active means hit-call score of the fitted dose curve at least 0.9, where 1 is the maximum; inactive means score below 0.9); details: actives raise or lower the signal
How it was run: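 Values carry no filtering for maximum tolerated concentration: medium from forskolin-primed (10 uM, 48 h) H295R cells after 48 h chemical exposure (0.1% DMSO) was MTBE-extracted, and 11-deoxycortisol quantified by reverse-phase HPLC-MS/MS. Fitting was bidirectional against DMSO.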

Compound	outcome	AC50
O=C(O)c1ccccc1C(=O)OCc1ccccc1	inactive	
CC(C)(O)c1ccc(CNC(=O)c2cccnc2Oc2ccc3nonc3c2)cc1	inactive	
c1ccc(C[n+]2cccc3ccccc32)cc1	inactive	
CC/C(=C(/CC)c1ccc(O)cc1)c1ccc(O)cc1		45 µM (active)

test: CEETOX_H295R_OHPREG_noMTC: CeeTox H295R High-throughput Steroidogenesis Assay for OH-Pregnenolone (OHPREG), maximum tolerated concentration (MTC) filtered results only (AID 2283912; active means hit-call score of the fitted dose curve at least 0.9, where 1 is the maximum; inactive means score below 0.9); details: actives raise or lower the signal
How it was run: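 Medium 17alpha-hydroxypregnenolone quantified by reverse-phase HPLC-MS/MS after 48 h chemical exposure of forskolin-prestimulated (10 uM, 48 h) H295R, 0.1% DMSO final. Fitting bidirectional relative to DMSO; no maximum-tolerated-concentration filtering applied.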

Compound	outcome	AC50
O=C(O)c1ccccc1C(=O)OCc1ccccc1	inactive	
CCCCCCCCOc1ccc(C(=O)c2ccccc2)c(O)c1		30.9 µM (active)
CC(C)(O)c1ccc(CNC(=O)c2cccnc2Oc2ccc3nonc3c2)cc1	inactive	
c1ccc(C[n+]2cccc3ccccc32)cc1	inactive	
CCCCCc1ccc(N)cc1	inactive	

test: CEETOX_H295R_OHPROG_noMTC: CeeTox H295R High-throughput Steroidogenesis Assay for OH-Progesterone (OHPROG), maximum tolerated concentration (MTC) filtered results only (AID 2283914; active means hit-call score of the fitted dose curve at least 0.9, where 1 is the maximum; inactive means score below 0.9); details: actives raise or lower the signal
How it was run: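 After 48 h forskolin (10 uM) prestimulation, H295R adrenal cells received test chemical in 0.1% DMSO for 48 h. Medium 17alpha-hydroxyprogesterone was MTBE-extracted and measured by HPLC-MS/MS; gain or loss relative to DMSO, no MTT-based MTC filtering.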

Compound	outcome	AC50
O=C(O)c1ccccc1C(=O)OCc1ccccc1	inactive	
CCCCCCCCOc1ccc(C(=O)c2ccccc2)c(O)c1		27.4 µM (active)
CC(C)(O)c1ccc(CNC(=O)c2cccnc2Oc2ccc3nonc3c2)cc1	inactive	
c1ccc(C[n+]2cccc3ccccc32)cc1	inactive	
CCCCCc1ccc(N)cc1		12.4 µM (active)

test: CEETOX_H295R_CORTISOL_noMTC: CeeTox H295R High-throughput Steroidogenesis Assay for Cortisol, maximum tolerated concentration (MTC) filtered results only (AID 2283916; active means hit-call score of the fitted dose curve at least 0.9, where 1 is the maximum; inactive means score below 0.9); details: actives raise or lower the signal
How it was run: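 Cortisol secretion measured by LC-MS/MS after 48 h chemical treatment (final 0.1% DMSO) of forskolin-primed (10 uM, 48 h) H295R cells; gain or loss fitted relative to DMSO, without maximum-tolerated-concentration filtering.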

Compound	outcome	AC50
O=C(O)c1ccccc1C(=O)OCc1ccccc1	inactive	
CC(C)(O)c1ccc(CNC(=O)c2cccnc2Oc2ccc3nonc3c2)cc1		61.8 µM (active)
c1ccc(C[n+]2cccc3ccccc32)cc1	inactive	
CC/C(=C(/CC)c1ccc(O)cc1)c1ccc(O)cc1		34.8 µM (active)

test: CEETOX_H295R_CORTIC_noMTC: CeeTox H295R High-throughput Steroidogenesis Assay for Corticosterone (CORTIC), maximum tolerated concentration (MTC) filtered results only (AID 2283917; active means hit-call score of the fitted dose curve at least 0.9, where 1 is the maximum; inactive means score below 0.9); details: actives raise or lower the signal
How it was run: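 Human adrenal H295R cells were prestimulated 48 h with 10 uM forskolin, then exposed 48 h to chemical in 0.1% DMSO. Medium corticosterone was MTBE-extracted and quantified by HPLC-MS/MS; bidirectional fits versus DMSO, concentrations not MTC-filtered.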

Compound	outcome	AC50
O=C(O)c1ccccc1C(=O)OCc1ccccc1	inactive	
CC(C)(O)c1ccc(CNC(=O)c2cccnc2Oc2ccc3nonc3c2)cc1	inactive	
c1ccc(C[n+]2cccc3ccccc32)cc1	inactive	
CC/C(=C(/CC)c1ccc(O)cc1)c1ccc(O)cc1		35.4 µM (active)
